High-throughput results: PubChem, National Center for Advancing Translational Sciences (NCATS)
Shown are actives, neighbours in structure and some others; about 7.9% of the full set was active somewhere.
HCV inhibitor – inhibitors of hepatitis C virus infection; Huh7.5.1 HCVcc-Cre infection, luciferase reporter, 44 h; Potency, µM (titrated, usually from 41.8 µM), hits mostly inhibitors; 3.4% of 340,000 active; active means well fitted inhibition curve with a large enough effect; inconclusive means small, poorly fitted or top-dose-only effect, or another doubt; inactive means no such curve, though single readings can be large or run the other way
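Whole-lifecycle infectious HCVcc-Cre system; cells 1,000/well, compound then virus (~0.5 moi) added 4 h after plating, 44 h culture. Luciferase read 15 sec following 15 min substrate incubation, room temp.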
MARV entry inh – Marburg virus entry inhibition; 1.8% of 300,000 active; Marburg virus pseudotyped entry inhibition, cell reporter; Potency, µM (top dose mostly 37.8 µM), hits mostly inhibitors; calls by dose curve; tested in HEK293 cells
FMDV antiviral – antivirals against foot and mouth disease virus | 1.2% of 410,000 active | FMDV antiviral cell-based qHTS | AID 1159524 | Potency, µM (highest dose often 57.9 µM), hits mostly inhibitors; calls by dose curve; tested in HEK293T cells; further: read-out not given here; nearly all actives have a fitted effect of over 45% in size
Lassa entry inh – blocks Lassa virus binding to or entry into cells; Lassa virus pseudotype entry inhibition, cell reporter; Potency, µM (titrated, usually from 37.9 µM), hits mostly inhibitors; 1.2% of 300,000 active; calls by dose curve; tested in HEK293 cells; further: nearly all actives have a fitted effect of over 50% in size
HCMV inh – inhibitors of human cytomegalovirus | HFF cells, HCMV-luciferase reporter, 72 h; stronger effect = lower value | activity change, negative = inhibition, % at 57.5 µM | 4.5% of 410,000 active | AID 1259415; in the data active means activity change below about -60%; inconclusive means no clear call, values can overlap the other calls; inactive means above about -39%
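Screen run at 2 compound doses on HFFs infected with reporter HCMV, MOI 1 PFU/cell. Luciferase activity from cell lysates at 72 h post infection gave inhibition relative to buffer-only and Salinomycin wells.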
Hits are given with their value; . = inactive; ? = inconclusive; / = no result given.

SMILES	HCV inhibitor	MARV entry inh	FMDV antiviral	Lassa entry inh	HCMV inh
Cc1cc2oc(=O)c(CC(=O)NCCCN(C)C)c(C)c2c2occ(C(C)(C)C)c12	10µM	?	.	?	/
Cc1noc(C)c1COc1ccccc1C(=O)N1CCN(S(=O)(=O)c2ccc(C(C)C)cc2)CC1	/	/	?	/	-75
O=C(Nc1cccc(F)c1)C1CCN(S(=O)(=O)c2cccc3nonc23)CC1	.	.	?	.	.
O=C(Nc1ccccc1F)c1oc2ccccc2c1NC(=O)c1c(F)cccc1F	/	?	.	.	.
Cc1ccc2nc(-c3ccccn3)c(Nc3ccc(F)cc3)n2c1	/	?	?	?	-94
CCOc1ccc(CCNC(=O)Cn2nc(C)c3c(C)n(-c4ccccc4)nc3c2=O)cc1OCC	?	/	?	.	.
Cc1ccccc1-c1nc(-c2ccc(NC(=O)c3ccc4c(c3)OCO4)cc2)no1	?	?	.	?	-79
CSc1nnc(NC(=O)c2ccc(S(=O)(=O)N3CCOCC3)cc2)s1	/	.	.	.	.
O=C(NCc1ccon1)C1CCC(=O)N(CCc2ccc(Cl)cc2)C1 (configuration not stated)	.	.	.	?	.
O=C(NCc1cccs1)O[C@H]1CC[C@@]23CCCN2C(=O)CCC[C@H]3[C@H]1Cc1ccccc1	/	/	/	/	.
Cc1nc2ccccn2c1/C(O)=C1\C(=O)C(=O)N(CCN2CCOCC2)C1c1cccnc1 (configuration not stated)	1µM	.	.	.	.
COc1ccc(OC)c(CCNC(=O)Cn2nc(C)c3c(C)n(-c4ccc(C)cc4)nc3c2=O)c1	1.12µM	?	?	?	-91.8
CC1NC2(C(=O)N(Cc3ccccc3)c3ccccc32)C2C(=O)N(c3ccccc3)C(=O)C12 (configuration not stated)	.	.	.	/	-98
CC1(C(=O)Nc2ccc(Cl)c(Cl)c2)CCN1Cc1ccccc1OC(F)F (configuration not stated)	/	/	32µM	/	.
O=C(Nc1ccccc1N1CCCC1)c1ccc([N+](=O)[O-])o1	?	/	.	/	-71
COC(=O)CSC1=C(C#N)C(c2ccc(C)o2)CC(=O)N1 (configuration not stated)	.	1.8µM	.	?	.
O=C1CC(c2ccc(Cl)cc2)Oc2ccc(Cl)cc21 (configuration not stated)	.	.	.	.	?
CCOC(=O)N1CCc2c(sc3c2C(=O)NC(c2ccccc2)N3)C1 (configuration not stated)	.	3.16µM	?	?	/
Cc1cc(/C=C(\C#N)C(=O)OCC(=O)N(C)c2c(N)n(Cc3ccccc3)c(=O)[nH]c2=O)c(C)n1CC(C)C	/	/	.	/	.
Cc1cc2nc(C3CCCCC3)c(CC(C)(C)C)n2c(C)c1Br	/	/	.	/	.
Nc1nc(N)c2cc(S(=O)(=O)c3ccc4ccccc4c3)ccc2n1	/	/	.	/	-82
CO[C@H]1[C@H](NC(=O)c2ccncc2)c2ccccc2C12CCN(C(=O)c1ccoc1)CC2	/	/	.	/	/
O=C(NCCc1cnc[nH]1)c1cccs1	.	/	.	/	.
Cc1ccc2nc(N3CCN(S(=O)(=O)c4ccc(C)c(Cl)c4)CC3)c(C#N)cc2c1	.	4.6µM	.	?	.
O=C(COC(=O)CCN1C(=O)/C(=C\C=C\c2ccccc2)SC1=S)Nc1ccc(Br)cc1	.	?	?	.	-74.1
SMILES	HCV inhibitor	MARV entry inh	FMDV antiviral	Lassa entry inh	HCMV inh
COc1ccc(CCNC(=O)c2ccc3c(c2)N(Cc2ccc(C)cc2)CCS3)cc1OC	8.9µM	?	?	?	.
CN1CCCCC(NC(=O)c2ccc(F)cc2)C1=O (configuration not stated)	/	/	/	/	.
CCCCOc1cccc(C(=O)Nc2ccc(NC(=O)c3cccs3)cc2)c1	?	?	.	?	-89.4
Cc1cc(=O)[nH]c2nnc(SCc3cccc(C(F)(F)F)c3)n12	/	/	.	.	?
O=S(=O)(NCCc1csc(-c2ccc(C(F)(F)F)cc2)n1)c1ccc2c(c1)OCCO2	?	/	.	/	.
O=C(NCc1ccccc1)O[C@H]1CC[C@@]23CCCN2C(=O)CCC[C@H]3[C@H]1Cc1ccccc1	/	/	/	/	.
Cc1ccccc1CS(=O)(=O)Cc1ccc(C(=O)NCCc2ccccc2)o1	.	/	.	.	.
O=C(NCc1ccco1)c1ccc(Cn2c(=O)c3ccccc3n(Cc3cccc(F)c3)c2=O)cc1	.	?	.	.	.
